HEK293 cAMP cs – counter-screen for TSHR agonists: cAMP increase in parental HEK293; parental HEK293 CNG cAMP sensor, membrane potential fluorescence; Potency, µM (doses to about 57.1 µM), without a hit: at the highest dose activation, usual class: activators; 73,000 tested, 2.5% active; AID 938; further: % of control where 0% means no effect; nearly all actives have a fitted effect of over 55% in size
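Counterscreen for endogenous-receptor signalling: CNG-channel HEK 293 cells report cAMP rise by membrane depolarization. After 60 min dye equilibration with 100 uM RO 20-1724, compounds incubated 30 min before bottom-read fluorescence at 590 nm.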
ALOX15 inhib – blocks human 15-lipoxygenase activity; P16050; purified 15hLO-1, xylenol orange hydroperoxide absorbance; Potency, µM (doses to about 57.1 µM), inactives show at the highest dose activity change, negative = inhibition, usual class: inhibitors; 74,000 tested, 1.4% active; AID 887; further: on the % scale 0 is the no-effect control and ±100 the full control effect; nearly all actives have a fitted effect of over 55% in size
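Purified human 15hLO-1 (40 nM) in 25 mM Hepes pH 7.5, 0.01% Triton X-100, preincubated 15 min RT with compound, then 50 uM arachidonic acid for 6 min. Hydroperoxide read by ferrous/xylenol orange, 30 min; 573/405 nm absorbance ratio gave progress.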
PK Bst – alters activity of Bacillus stearothermophilus pyruvate kinase | purified pyruvate kinase, luminescence ATP production; ribose 5-phosphate activator present at AC10 | Potency, µM | 51,000 tested, 1.2% active | AID 361; in the data active means potency below about 11 µM; inconclusive means mostly about 12 µM to 25 µM;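 the screen sought inhibitors and activators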;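 further: scaled between full activation by ribose 5 phosphate and full inhibition by luteolin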
FLuc inh – firefly luciferase inhibition | P08659 | purified firefly luciferase, luminescence, 8 min | Potency, µM (series often up to 57.1 µM), for the others: at the top dose activity change, negative = inhibition, actives largely listed as inhibitors | 72,000 tested, 2.2% active | AID 411; further: on the % scale 0 is the no-effect control and ±100 the full control effect; nearly all actives have a fitted effect of over 40% in size
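Inhibition of light generation by firefly luciferase from ATP and luciferin was profiled with concentration-response curves per sample, ATP held at 10 uM within the enzyme's linear range. Plates were read by luminescence after an 8-minute ambient incubation.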
Tau filament bind – binds recombinant human tau filaments | P10636 | recombinant tau filaments, thioflavin S fluorescence, 15 h; filaments grown with octadecylsulfate alongside compound | Potency, µM (highest dose often 57.1 µM), for inactives: at the highest dose activity change, negative = inhibition | 71,000 tested, 2% active | AID 596;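 further: on the % scale 0 is the no-effect control and ±100 the full control effect; actives lower thioflavin S fluorescence by blocking filaments or displacing dye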
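ThS-based fibril read: tau 1 uM final, inducer ODS 30 uM final, 37 C for 15 h, ex 450/em 510 nm.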
TSHR agonist – activates the human thyroid stimulating hormone receptor; HEK293-CNG-TSHR cells (CNG channel as cAMP sensor), membrane potential dye, cAMP; Potency, µM (series often up to 57.1 µM), inactives show at the highest dose activation, usual class: activators; 73,000 tested, 0.48% active; AID 926; active means well fitted activation curve with a large enough effect in the main read-out, with a control signal flat, not every such curve was filed as active; inconclusive means small, poorly fitted or top-dose-only effect, or a change in a side signal; inactive means no such curve, though single readings can be large or run the other way; % of control where 0% means no effect;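 further: the control signal comes from parental cells without the receptor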
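HEK 293 cells stably expressing TSHR and a modified CNG channel, with CNG-only parental cells as counterscreen, were preloaded 60 min at room temperature with membrane potential dye containing 100 uM RO 20-1724. Compound exposure was 30 min, and depolarization was read as fluorescence at 590 nm.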
* = called active by the depositor; i = inactive; ? = inconclusive; . = no result shown; [ ] = another dose, or the depositor's remark. Most compounds without a hit are left out; they make up all but 7.8% or so of the library. Unless noted, the call rests on the fitted dose curve; in most records, active means well fitted curve in the direction sought with a large enough effect; inconclusive means small, poorly fitted or top-dose-only effect, or another doubt; inactive means no such curve, though single readings can be large; an effect the other way counts as inactive or inconclusive. Potency means the concentration at half of the fitted maximal effect.

SMILES	HEK293 cAMP cs	ALOX15 inhib	PK Bst	FLuc inh	Tau filament bind	TSHR agonist
Oc1cc(O)cc(/C=C\c2ccc(O)c(O)c2)c1	-9%	0.79µM*	.	13µM*	?	2%
Cc1noc(C)c1C(=O)NCCCN1CCCC1=O	4%	-3%	>57	2%	1%	-5%
CCCc1nc2ccccc2c(=O)n1/N=C/c1ccc(O)cc1	9%	-2%	>57	1%	-2%	.
CC12C=C(/C=C/c3ccc(F)cc3)C(C)(C1)C(c1ccc(F)cc1)CC2=O (stereo not drawn)	1%[11.4 µM]	-2%[11.4 µM]	.	.	.	3%[11.4 µM]
COC(=O)c1cn(CC(=O)NC2CCCCC2)c2ccccc12	2%	8%	>57	1%	-7%	10%
Cc1ccc2cc(C)c3nnc(SCC(=O)NCc4ccco4)n3c2c1	-7%	-11%	?	2%	13%	-9%
COC(=O)c1c(NC(=O)Cc2cccs2)sc(C(=O)N2CCCCC2)c1C	?	-6%	>57	0%	6%	?
COc1ccc2c(c1)N(C[C@@H](C)CN(C)C)c1ccccc1S2	-2%[25.6 µM]	-3%[25.6 µM]	.	8%[25.5 µM]	10µM*	-14%[25.6 µM]
COC(=O)[C@H](NC(=O)c1cc(-c2ccccc2)nc2ccccc12)c1ccccc1	13µM*	-15%[25.6 µM]	.	1%	-3%	?
c1ccc(CNc2ccc3ccccc3n2)nc1	36%	-17%	.	25µM*	-9%	3%
Fc1ccc(Nc2ccnc(-c3ccoc3)n2)cc1	1%	?	.	1%[2.29 µM]	13µM*	6%
O=C(c1cccc(F)c1)N1CCC2(CCCN(c3cccc(-c4ccccc4)c3)C2)CC1	1.3µM*	-21%	.	1%[11.4 µM]	6%	?
CS(=O)(=O)c1ccc(-c2cc(Br)sc2-c2ccc(F)cc2)cc1	?	-10%[25.6 µM]	.	2%	?	?
COCCN(CC(=O)NC1CCCCC1)C(=O)CSc1nc2ccccc2o1	?	8%	>57	-2%	-10%	?
Cc1ccc2nc(-c3ccc(NC(=O)c4ccco4)cc3)[nH]c2c1	9%	-5%	7.2*	5µM*	i	0%
Cc1ccc(CNC(=O)[C@H](C)[C@@H]2C[C@@]2(C)[C@@H](NC(=O)OCc2ccccc2)c2ccccc2)o1	?	.	.	.	17%	?
COc1cccc(-c2cc(C(=O)Nc3ccccc3SC)no2)c1	18%	-19%	.	20µM*	30%	-5%[11.4 µM]
O=C(c1cc(-c2ccncc2)nc2ccc(Br)cc12)N1CCN(c2ccccn2)CC1	?	-8%	?	0%	32µM*	?
CN(CC(=O)NCCC1=CCCCC1)S(=O)(=O)c1ccc2c(c1)CCC(=O)N2	2%	-3%	.	2%	-20%	-3%
CCC(C)(C)n1nnnc1C(c1ccncc1)N1CCN(c2cccc(OC)c2)CC1 (stereo not drawn)	2.5µM*	0%	>57	2%	-5%	?
CCOC(=O)c1oc2ccc(S(=O)(=O)N3CCC(C)CC3)cc2c1C	25µM*	7%	>57	3%	10%	?
Cc1cc(C)nc(-n2nc(C)cc2NC(=O)CN2CCCC(C)C2)n1 (stereo not drawn)	?	13%	>57	0%	25%	?
CCOC(=O)Cc1c(C)nc2c(-c3ccc(Cl)cc3)c[nH]n2c1=O	-11%	40%	.	-3%	-10%	-13%
O=C(Nc1cccc(NC(=O)c2nccc3ccccc23)c1)c1ccco1	?	3%	i	13µM*	-11%	?
O=C(CN1CCN(C2CCCCC2)CC1)Nc1ccccc1-c1ccccc1	16µM*	-2%	>57	-1%	15%	?
c1ccc2c3c([nH]c2c1)[C@@H]1[C@H]2CC[C@H]([C@H]4CCCN[C@H]42)N1CC3	-6%[25.6 µM]	-26%[25.6 µM]	.	0%[25.5 µM]	-28%[25.6 µM]	4%[25.6 µM]
CCN(CC)COC(=S)S	2%[11.4 µM]	-11%[11.4 µM]	.	-1%[11.4 µM]	-4%[11.4 µM]	-6%[11.4 µM]
c1ccsc1	?	1%	.	.	-8%	?
CCCCCOc1ccc(N2C(=O)CC(N(O)c3ccccc3)C2=O)cc1 (stereo not drawn)	-13%	-5%	>57	3%	13µM*	-3%
